Only some compounds are listed: those with a hit (about 8.2% of all), similar ones and a draw of the others.
MCF10A rerep – induces DNA re-replication in MCF 10a normal breast cells. MCF 10A DNA re-replication, Hoechst nuclear intensity, 48 h. Potency, µM (series often up to 46.1 µM), for inactives: at the top dose activity, positive = re-replication, actives largely listed as activators. 350,000 tested, 2.9% active; also: % of control where 0% means no effect; nearly all actives have a fitted effect of over 50% in size
KB-3-1 tox – kills parental KB-3-1 adenocarcinoma cells. 400,000 tested, 1.4% active. KB-3-1 viability, CellTiter-Glo ATP luminescence, 72 h. Potency, µM (highest dose often 46.1 µM), hits mostly cytotoxic. AID 1347075; also: % is scaled to controls: 0 for no effect and ±100 for the full control effect; nearly all actives have a fitted effect of over 60% in size
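KB-3-1 cells, DMEM (no phenol red) + 10% FBS; compound by pin transfer, 72 h, 37 °C. Readout: CellTiter-Glo luminescence after 10 min. Data normalized, curve-fitted.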
SW480 rereplic – DNA re-replication induction in SW480 cells; SW480 DNA re-replication, Hoechst DNA content imaging, 48 h; Potency, µM (top dose mostly 46.1 µM), inactives show top-dose re-replication activation, hits mostly activators; 340,000 tested, 1.8% active; also: % of control where 0% means no effect; nearly all actives have a fitted effect of over 55% in size
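Hoechst fluorescence of nuclei (405 nm excitation, 500-530 nm emission) measured by plate-scanning imager after 48 hr compound exposure at 37 C; re-replication scored as increased number of nuclei with elevated intensity.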
KB-V1 cytotox – KB-V1 MDR subline cytotoxicity; KB-V1 MDR cells viability, CellTiter-Glo, 72 h; Potency, µM (doses to about 46.1 µM), usual class: cytotoxic; 400,000 tested, 3.4% active; AID 1347076; also: % is scaled to controls: 0 for no effect and ±100 for the full control effect; nearly all actives have a fitted effect of over 60% in size
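KB-V1, DMEM (no phenol red) + 10% FBS; cpd pin-transferred, titration series; 72 h, 37 degrees C; CellTiter-Glo, luminescence. Data normalized, curve-fit.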
ELG1 DNA repair – blocks ELG1-dependent DNA repair in HEK293T cells; HEK293T ELG1-luciferase reporter, luminescence, 16 h; DNA damage induced by 5-fluorouridine; Potency, µM (titrated, usually from 46.1 µM), for inactives: at the top dose activity change, negative = inhibition, most hits filed as inhibitors; 330,000 tested, 2.3% active; also: % is scaled to controls: 0 for no effect and ±100 for the full control effect; nearly all actives have a fitted effect of over 55% in size
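DMSO vehicle served as the neutral condition. Each well held 2,000 cells given 5-fluorouridine plus compound; after 16 hr at 37 °C/5% CO2, ONE-Glo was added and luciferase measured 30 min later.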
Starred values were filed as active, the others as inactive; i = inactive; ? = inconclusive; . = not tested or not shown; [ ] = remark or other dose. Calls follow the shape of the dose curve; as a rule, active = well fitted curve in the direction sought with a large enough effect; inconclusive = small, poorly fitted or top-dose-only effect, or another doubt; inactive = no such curve, though single readings can be large; an effect the other way counts as inactive or inconclusive. Potency is read from the fitted curve at half-maximal effect.

SMILES | MCF10A rerep | KB-3-1 tox | SW480 rereplic | KB-V1 cytotox | ELG1 DNA repair
CCN(CC(=O)Nc1c(F)cccc1F)C(=O)CN(C)S(=O)(=O)c1ccc(F)cc1 | 3% | i | 2% | 21µM* | 8%
CCc1ccc(NC(=O)[C@H](NC(=O)[C@@H]2Cc3ccccc3CN2)c2ccccc2)cc1 | 0% | i | ? | ? | ?
O=C(/C=C/c1ccc([N+](=O)[O-])s1)N1CCCCC1 | ? | 15µM* | 5.8µM* | ? | ?
Oc1cccc(C(Nc2nccs2)c2ccc3cccnc3c2O)c1 (centres undefined) | 12µM* | 3.3µM* | ? | ? | ?
CC(=O)c1ccc(OCCCC(=O)NC2CCCc3ccccc32)cc1 (centres undefined) | -5% | i | -73% | 16µM* | -10%
CCc1cccc(C)c1NC(=O)CSc1nnc(CCCOc2ccc(Cl)cc2Cl)n1C | 25% | 18µM* | -15% | 4.6µM* | ?
Cc1cc(C)c(S(=O)(=O)N2CCCCC2CCNC(=O)C(=O)NCC2CCCO2)c(C)c1 (centres undefined) | 6% | i | -1% | ? | 4%
O=C(Nc1nc2ccc(F)cc2s1)C1=COCCO1 | 0% | ? | -5% | 12µM* | ?
O=C(CN1CCCCCC1)Nc1nc2ccccc2s1 | 11% | i | 0% | i | .
COc1ccc(/C=C/C(=O)NCc2cnn(C)c2C)cc1COc1ccc(Br)cc1 | ? | i | -2% | 15µM* | ?
CCOC(=O)c1c(C)nc2sc3c(=O)n(-c4ccc(C(C)=O)cc4)nnc3c2c1-c1ccc(OC)cc1 | -4% | i | 1% | ? | ?
O=Cc1[nH]c2ccccc2c1N(C(=O)CCl)c1ccc([N+](=O)[O-])cc1 | ? | i | ? | i | -7%
CN1/C(=C\C(=O)c2cccc(S(=O)(=O)N3CCCCC3)c2)C(C)(C)c2ccccc21 | ? | i | ? | i | 18µM*
COc1ccc(S(=O)(=O)NCC(c2ccc3c(c2)OCO3)N2CCN(C)CC2)cc1OC (centres undefined) | -2% | i | -11% | i | 10%
O=C(C1CC1)N1CCc2cc(Br)cc(S(=O)(=O)Nc3ccc(F)c(F)c3)c21 | . | i | . | ? | .
Cc1cn2c(=O)cc(COc3ccccc3NC(=O)c3ccccc3C)nc2s1 | . | i | . | i | .
COc1ccc(Cn2ccc3nc(C)c(C(=O)NCc4ccc(F)cc4)cc3c2=O)cc1 | . | ? | . | i | .
COc1ccc(/C=N/NC(=O)c2cccnc2)cc1CN1CCN(c2ccc(F)cc2)CC1 | 9% | i | -6% | ? | ?
CCN1CCN(c2nc(Nc3cccc(C)c3)nc(N)c2[N+](=O)[O-])CC1 | 0% | i | 0% | 4.1µM* | ?
CC(Sc1n[nH]c(N)n1)C(=O)C12CC3CC(CC(C3)C1)C2 (centres undefined) | 6% | i | -18% | i | 0%
CCC1CCCCN1Cc1nc2c(c(=O)n(C)c(=O)n2C)n1Cc1c(F)cccc1Cl (centres undefined) | . | i | . | i | .
COCCOC(=O)C1=C(C)NC(=O)NC1c1cn(-c2ccccc2)nc1-c1cccs1 (centres undefined) | -3% | i | 4% | i | -10%
Cc1ccccc1N(CC(=O)NCCSC1CCCCC1)S(=O)(=O)c1ccccc1 | 20% | ? | -2% | 10µM* | -29%
CN(CC(=O)Nc1ccc(Cl)c(C(F)(F)F)c1)C(=O)c1ccc(S(=O)(=O)N2CCOCC2)cc1 | 5.8µM* | 8.2µM* | ? | ? | .
O=C(NCc1ccco1)C(c1ccccc1)N(C(=O)Cc1cccs1)c1ccccc1F (centres undefined) | 15% | i | 15% | ? | 18µM*
CC1CCN(C(=O)CSc2nc3ccccc3c(=O)n2Cc2ccc3c(c2)OCO3)CC1 | ? | ? | 19% | 4.6µM* | ?
COc1cc(OC)c(OC)cc1C=Cc1ccc2ccccc2n1 | . | i | . | ? | .
Cc1cccc(N2CCN(C(=O)c3cc(S(=O)(=O)N4CCCC4)cn3C)CC2)c1C | 8.2µM* | i | 15µM* | i | -2%

Screening data from PubChem.
